# Laboratory results from PubChem BioAssay AID588477 (NMMLSC, 2011).
# Active and inactive are the calls of the source.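 Rule for the calls: active = valid curve fit with half-effect dose at most 10 µM and total binding change across doses of 30 points or more; inactive = the rest.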
# Tested on: Rab7
# Experiment: inhibitors of Bodipy-GTP binding across eight GTPases, SAR follow-up, selectivity assay for Cdc42 probe extension project, biochemical, round 1 SAR, Mg buffer, multiplex flow cytometry (AID 588477)
# Settings: GST-GTPase beads; series mostly up to 100 µM
row,Compound,outcome
1,O=C(C#Cc1ccccc1)c1cccc([N+](=O)[O-])c1,inactive
2,COc1ccc(C2CC(c3ccccc3)=NN2c2ccc(S(N)(=O)=O)cc2)cc1 (configuration not stated),inactive
